# Measured values published in PMC7862700, “An all-to-all approach to the identification of sequence-specific readers for epigenetic DNA modifications on cytosine”.
# How the values were obtained:
# Assay in all cases: DAPPL (digital affinity profiling via proximity ligation, sequencing); 10 mM Tris-HCl pH 7.5, 50 mM NaCl, 1 mM DTT, 4% glycerol, room temperature, 30 min; GST-TFs on glutathione beads, 16-mer random dsDNA library, 0.1% formaldehyde crosslink after washing; high values mean tight binding
# FLI1 = molecular target: T1, FLI1 (Homo sapiens, UniProt Q01543 1-452); settings: protein: recombinant; tags: N-terminal GST; dsDNA, one strand shown
# T1 sequence: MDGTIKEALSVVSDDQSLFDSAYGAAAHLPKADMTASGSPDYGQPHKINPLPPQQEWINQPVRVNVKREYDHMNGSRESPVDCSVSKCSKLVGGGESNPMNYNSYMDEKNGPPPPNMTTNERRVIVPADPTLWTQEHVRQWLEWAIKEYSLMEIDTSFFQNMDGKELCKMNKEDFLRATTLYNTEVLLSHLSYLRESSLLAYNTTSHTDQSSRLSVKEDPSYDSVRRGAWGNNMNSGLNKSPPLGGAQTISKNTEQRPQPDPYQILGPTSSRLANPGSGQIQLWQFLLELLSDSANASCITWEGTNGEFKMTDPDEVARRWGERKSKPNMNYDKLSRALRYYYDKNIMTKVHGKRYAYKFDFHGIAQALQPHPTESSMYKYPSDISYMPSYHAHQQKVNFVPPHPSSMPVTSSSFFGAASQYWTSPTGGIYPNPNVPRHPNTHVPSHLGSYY
# How it was run: (§1)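 A tag-only sample was pooled with DNA-barcoded human transcription factors that had been expressed in yeast as GST fusions and captured on glutathione beads. The pools were incubated for 30 min at room temperature with 200 nmole of a random double-stranded 16-mer DNA library in Tris/NaCl/DTT/glycerol buffer, then washed, crosslinked with 0.1% formaldehyde, proximity-ligated (BsaI/T4 ligase, 1 h, 37 °C), PCR-amplified and sequenced on an Illumina NextSeq500. Binding signal is each hexamer's read frequency for a factor divided by its frequency for the tag-only sample.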
# ELK1 = molecular target: T2, ELK1 (Homo sapiens, UniProt P19419 1-428); settings: protein: recombinant; tags: N-terminal GST; dsDNA, one strand shown
# T2 sequence: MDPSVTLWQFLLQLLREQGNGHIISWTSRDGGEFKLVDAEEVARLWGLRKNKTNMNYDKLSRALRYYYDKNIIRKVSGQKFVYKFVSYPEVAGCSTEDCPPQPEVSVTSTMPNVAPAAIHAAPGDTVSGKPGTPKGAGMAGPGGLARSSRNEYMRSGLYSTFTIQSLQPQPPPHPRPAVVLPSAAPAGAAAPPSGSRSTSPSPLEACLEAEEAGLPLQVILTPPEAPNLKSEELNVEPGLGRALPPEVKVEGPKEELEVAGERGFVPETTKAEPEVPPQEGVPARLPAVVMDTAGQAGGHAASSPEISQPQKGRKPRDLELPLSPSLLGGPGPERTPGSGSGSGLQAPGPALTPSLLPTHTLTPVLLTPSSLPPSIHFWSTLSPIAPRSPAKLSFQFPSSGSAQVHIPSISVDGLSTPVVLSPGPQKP
# How it was run: as §1
# GABPA = molecular target: T3, GABPA (Homo sapiens, UniProt Q06546 1-454); settings: protein: recombinant; tags: N-terminal GST; dsDNA, one strand shown
# T3 sequence: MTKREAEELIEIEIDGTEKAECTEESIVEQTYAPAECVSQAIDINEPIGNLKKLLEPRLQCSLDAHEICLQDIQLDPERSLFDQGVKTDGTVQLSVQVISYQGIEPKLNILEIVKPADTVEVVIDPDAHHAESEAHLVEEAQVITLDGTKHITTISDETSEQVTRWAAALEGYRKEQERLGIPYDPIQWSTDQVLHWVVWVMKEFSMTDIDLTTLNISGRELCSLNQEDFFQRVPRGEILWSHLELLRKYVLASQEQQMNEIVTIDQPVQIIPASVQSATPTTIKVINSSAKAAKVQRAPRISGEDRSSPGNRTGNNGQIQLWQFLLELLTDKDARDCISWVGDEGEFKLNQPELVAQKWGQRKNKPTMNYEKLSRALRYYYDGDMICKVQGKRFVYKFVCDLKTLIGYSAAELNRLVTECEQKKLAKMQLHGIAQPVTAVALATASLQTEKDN
# How it was run: as §1
# ERG = molecular target: T4, ERG (Homo sapiens, UniProt P11308 1-479); settings: protein: recombinant; tags: N-terminal GST; dsDNA, one strand shown
# T4 sequence: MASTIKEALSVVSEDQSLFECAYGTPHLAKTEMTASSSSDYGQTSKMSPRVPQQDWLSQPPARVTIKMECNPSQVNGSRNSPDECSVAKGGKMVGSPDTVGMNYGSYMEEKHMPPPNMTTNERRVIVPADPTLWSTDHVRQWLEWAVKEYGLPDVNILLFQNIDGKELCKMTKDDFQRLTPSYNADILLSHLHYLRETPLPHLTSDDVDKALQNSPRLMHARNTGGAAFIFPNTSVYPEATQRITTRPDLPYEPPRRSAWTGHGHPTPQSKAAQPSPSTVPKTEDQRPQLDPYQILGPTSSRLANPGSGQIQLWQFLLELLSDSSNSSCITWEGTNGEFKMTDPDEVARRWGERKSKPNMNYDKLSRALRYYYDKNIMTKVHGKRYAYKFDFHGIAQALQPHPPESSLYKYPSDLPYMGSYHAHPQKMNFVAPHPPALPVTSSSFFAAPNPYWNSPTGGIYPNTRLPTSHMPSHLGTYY
# How it was run: as §1
# ELF1 = ELF1 (Homo sapiens, UniProt P32519 1-619); settings: protein: recombinant; tags: N-terminal GST; dsDNA, one strand shown
# Chain of ELF1 (P32519 whole entry): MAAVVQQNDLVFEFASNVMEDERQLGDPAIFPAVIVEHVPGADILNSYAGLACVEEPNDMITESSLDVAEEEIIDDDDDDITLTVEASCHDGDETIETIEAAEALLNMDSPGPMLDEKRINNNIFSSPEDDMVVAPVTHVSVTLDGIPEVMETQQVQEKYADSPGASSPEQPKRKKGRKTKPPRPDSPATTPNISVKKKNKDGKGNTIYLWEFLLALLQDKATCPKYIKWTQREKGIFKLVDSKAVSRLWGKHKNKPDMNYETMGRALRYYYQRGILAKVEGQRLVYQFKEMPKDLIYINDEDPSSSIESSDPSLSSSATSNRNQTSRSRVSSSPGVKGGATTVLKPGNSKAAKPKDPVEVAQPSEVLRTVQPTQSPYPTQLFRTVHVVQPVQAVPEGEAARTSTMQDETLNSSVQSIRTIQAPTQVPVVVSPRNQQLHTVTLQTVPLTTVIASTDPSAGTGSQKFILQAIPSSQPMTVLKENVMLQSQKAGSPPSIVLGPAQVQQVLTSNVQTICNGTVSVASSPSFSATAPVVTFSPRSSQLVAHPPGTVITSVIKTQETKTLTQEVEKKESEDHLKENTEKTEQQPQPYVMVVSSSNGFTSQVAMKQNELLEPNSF
# How it was run: as §1
# EHF = molecular target: T5, EHF (Homo sapiens, UniProt Q9NZC4 1-300); settings: protein: recombinant; tags: N-terminal GST; dsDNA, one strand shown
# T5 sequence: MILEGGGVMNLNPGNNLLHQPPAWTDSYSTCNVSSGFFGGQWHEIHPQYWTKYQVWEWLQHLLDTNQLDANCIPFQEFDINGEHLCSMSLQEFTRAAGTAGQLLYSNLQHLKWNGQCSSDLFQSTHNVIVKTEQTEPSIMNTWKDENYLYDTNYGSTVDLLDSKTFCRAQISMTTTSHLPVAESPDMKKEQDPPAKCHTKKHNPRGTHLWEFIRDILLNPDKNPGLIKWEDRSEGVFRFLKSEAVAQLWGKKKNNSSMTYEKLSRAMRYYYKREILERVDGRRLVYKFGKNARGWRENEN
# How it was run: as §1
# SPI1 = SPI1 (Homo sapiens, UniProt P17947 1-270); settings: protein: recombinant; tags: N-terminal GST; dsDNA, one strand shown
# How it was run: as §1
# SPIB = SPIB (Homo sapiens, UniProt Q01892 1-262); settings: protein: recombinant; tags: N-terminal GST; dsDNA, one strand shown
# Chain of SPIB (Q01892 whole entry): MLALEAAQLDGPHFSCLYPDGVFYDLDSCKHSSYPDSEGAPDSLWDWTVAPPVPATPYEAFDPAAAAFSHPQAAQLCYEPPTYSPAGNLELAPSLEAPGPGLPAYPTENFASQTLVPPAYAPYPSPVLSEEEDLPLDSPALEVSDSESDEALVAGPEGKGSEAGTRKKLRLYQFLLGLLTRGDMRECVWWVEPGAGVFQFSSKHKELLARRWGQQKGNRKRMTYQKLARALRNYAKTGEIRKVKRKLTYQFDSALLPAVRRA
# How it was run: as §1
# ELK3 = molecular target: T6, ELK3 (Homo sapiens, UniProt P41970 1-407); settings: protein: recombinant; tags: N-terminal GST; dsDNA, one strand shown
# T6 sequence: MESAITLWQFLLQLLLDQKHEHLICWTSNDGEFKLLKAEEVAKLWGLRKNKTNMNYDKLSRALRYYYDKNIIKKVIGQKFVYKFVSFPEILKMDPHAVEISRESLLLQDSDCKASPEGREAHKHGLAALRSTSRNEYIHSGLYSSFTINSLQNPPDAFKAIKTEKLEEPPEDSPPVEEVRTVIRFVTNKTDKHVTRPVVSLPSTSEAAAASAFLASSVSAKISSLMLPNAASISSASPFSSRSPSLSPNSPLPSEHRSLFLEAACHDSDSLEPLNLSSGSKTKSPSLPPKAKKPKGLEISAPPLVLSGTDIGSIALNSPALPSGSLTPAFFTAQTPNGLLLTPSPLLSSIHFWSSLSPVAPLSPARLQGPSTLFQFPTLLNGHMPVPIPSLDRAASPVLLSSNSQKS
# How it was run: as §1
# FEV = molecular target: T7, FEV (Homo sapiens, UniProt Q99581 1-238); settings: protein: recombinant; tags: N-terminal GST; dsDNA, one strand shown
# T7 sequence: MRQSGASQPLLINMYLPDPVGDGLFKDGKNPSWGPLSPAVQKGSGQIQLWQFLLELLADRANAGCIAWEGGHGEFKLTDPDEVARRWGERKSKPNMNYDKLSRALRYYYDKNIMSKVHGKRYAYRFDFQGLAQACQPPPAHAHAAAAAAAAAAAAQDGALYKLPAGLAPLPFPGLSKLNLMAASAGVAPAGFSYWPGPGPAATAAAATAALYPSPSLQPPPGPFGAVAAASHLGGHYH
# How it was run: as §1
# ETV5 = ETV5 (Homo sapiens, UniProt P41161 1-510); settings: protein: recombinant; tags: N-terminal GST; dsDNA, one strand shown
# Chain of ETV5 (P41161 whole entry): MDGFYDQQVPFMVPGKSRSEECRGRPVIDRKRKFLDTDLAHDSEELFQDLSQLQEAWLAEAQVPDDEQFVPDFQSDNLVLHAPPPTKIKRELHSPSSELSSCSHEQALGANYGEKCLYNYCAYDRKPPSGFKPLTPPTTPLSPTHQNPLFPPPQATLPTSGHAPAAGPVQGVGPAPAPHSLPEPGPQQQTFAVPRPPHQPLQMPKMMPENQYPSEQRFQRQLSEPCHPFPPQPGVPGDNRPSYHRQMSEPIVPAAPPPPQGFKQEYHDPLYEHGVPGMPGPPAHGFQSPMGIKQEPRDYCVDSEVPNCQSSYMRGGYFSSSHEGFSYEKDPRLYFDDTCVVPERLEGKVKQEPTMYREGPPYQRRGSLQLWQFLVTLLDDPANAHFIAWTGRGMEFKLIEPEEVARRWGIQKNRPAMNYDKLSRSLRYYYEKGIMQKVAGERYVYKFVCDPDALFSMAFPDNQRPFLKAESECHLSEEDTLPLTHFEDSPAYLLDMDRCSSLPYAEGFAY
# How it was run: as §1
# HSF1 = HSF1 (Homo sapiens, UniProt Q00613 1-529); settings: protein: recombinant; tags: N-terminal GST; chain copies: 3; dsDNA, one strand shown
# Chain of HSF1 (Q00613 whole entry): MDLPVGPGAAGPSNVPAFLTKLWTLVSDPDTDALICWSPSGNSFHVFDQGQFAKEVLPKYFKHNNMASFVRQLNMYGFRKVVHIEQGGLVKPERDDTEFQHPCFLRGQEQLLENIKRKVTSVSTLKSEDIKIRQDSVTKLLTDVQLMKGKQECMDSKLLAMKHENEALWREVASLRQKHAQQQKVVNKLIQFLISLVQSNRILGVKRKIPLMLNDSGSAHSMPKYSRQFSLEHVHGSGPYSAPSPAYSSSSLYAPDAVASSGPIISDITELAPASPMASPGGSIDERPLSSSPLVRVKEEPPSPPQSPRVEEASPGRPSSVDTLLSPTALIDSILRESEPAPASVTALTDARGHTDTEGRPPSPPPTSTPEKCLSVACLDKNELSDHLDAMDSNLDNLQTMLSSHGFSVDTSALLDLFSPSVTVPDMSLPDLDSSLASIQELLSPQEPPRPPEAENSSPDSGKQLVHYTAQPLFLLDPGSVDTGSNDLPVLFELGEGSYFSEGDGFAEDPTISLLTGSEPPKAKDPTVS
# How it was run: as §1
# SPIC = molecular target: T8, SPIC (Homo sapiens, UniProt Q8N5J4 1-248); settings: protein: recombinant; tags: N-terminal GST; dsDNA, one strand shown
# T8 sequence: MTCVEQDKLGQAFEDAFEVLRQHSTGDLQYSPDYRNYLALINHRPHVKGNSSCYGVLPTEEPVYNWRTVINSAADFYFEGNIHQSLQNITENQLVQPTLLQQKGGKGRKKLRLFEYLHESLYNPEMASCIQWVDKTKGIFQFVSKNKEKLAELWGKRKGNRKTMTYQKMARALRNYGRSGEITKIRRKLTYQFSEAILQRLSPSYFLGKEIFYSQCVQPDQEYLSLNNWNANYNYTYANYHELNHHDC
# How it was run: as §1
# ELF4 = ELF4 (Homo sapiens, UniProt Q99607 1-663); settings: protein: recombinant; tags: N-terminal GST; dsDNA, one strand shown
# Chain of ELF4 (Q99607 whole entry): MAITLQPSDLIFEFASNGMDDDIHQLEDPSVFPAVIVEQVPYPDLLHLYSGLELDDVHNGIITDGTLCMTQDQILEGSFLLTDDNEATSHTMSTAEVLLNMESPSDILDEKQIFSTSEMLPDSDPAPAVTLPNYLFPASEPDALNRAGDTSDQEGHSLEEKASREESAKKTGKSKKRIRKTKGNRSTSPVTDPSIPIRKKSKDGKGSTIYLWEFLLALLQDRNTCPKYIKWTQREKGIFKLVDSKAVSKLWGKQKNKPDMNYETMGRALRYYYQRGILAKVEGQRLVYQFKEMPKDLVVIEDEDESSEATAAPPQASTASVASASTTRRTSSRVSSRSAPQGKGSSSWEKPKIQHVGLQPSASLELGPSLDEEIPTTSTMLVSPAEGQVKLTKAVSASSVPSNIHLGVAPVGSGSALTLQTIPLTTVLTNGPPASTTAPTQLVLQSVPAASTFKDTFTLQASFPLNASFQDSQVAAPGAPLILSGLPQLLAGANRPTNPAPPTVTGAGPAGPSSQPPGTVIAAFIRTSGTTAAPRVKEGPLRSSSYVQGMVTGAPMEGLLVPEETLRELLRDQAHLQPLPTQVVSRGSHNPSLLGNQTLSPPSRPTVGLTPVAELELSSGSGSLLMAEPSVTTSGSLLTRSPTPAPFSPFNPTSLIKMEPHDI
# How it was run: as §1
# ELK4 = molecular target: T9, ELK4 (Homo sapiens, UniProt P28324-2 1-405); settings: protein: recombinant; tags: N-terminal GST; dsDNA, one strand shown
# T9 sequence: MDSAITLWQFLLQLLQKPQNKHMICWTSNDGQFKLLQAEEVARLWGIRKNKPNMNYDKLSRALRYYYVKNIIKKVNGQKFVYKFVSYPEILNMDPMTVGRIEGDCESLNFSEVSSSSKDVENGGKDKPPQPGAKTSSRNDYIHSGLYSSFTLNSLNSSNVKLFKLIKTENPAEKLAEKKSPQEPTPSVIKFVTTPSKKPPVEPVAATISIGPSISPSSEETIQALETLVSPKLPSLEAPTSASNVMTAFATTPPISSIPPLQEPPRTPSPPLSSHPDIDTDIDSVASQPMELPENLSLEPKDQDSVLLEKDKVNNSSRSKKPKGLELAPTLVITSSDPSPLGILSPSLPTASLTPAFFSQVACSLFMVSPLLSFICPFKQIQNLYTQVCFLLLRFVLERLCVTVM
# How it was run: as §1
# ETV2 = molecular target: T10, ETV2 (Homo sapiens, UniProt O00321 1-342); settings: protein: recombinant; tags: N-terminal GST; dsDNA, one strand shown
# T10 sequence: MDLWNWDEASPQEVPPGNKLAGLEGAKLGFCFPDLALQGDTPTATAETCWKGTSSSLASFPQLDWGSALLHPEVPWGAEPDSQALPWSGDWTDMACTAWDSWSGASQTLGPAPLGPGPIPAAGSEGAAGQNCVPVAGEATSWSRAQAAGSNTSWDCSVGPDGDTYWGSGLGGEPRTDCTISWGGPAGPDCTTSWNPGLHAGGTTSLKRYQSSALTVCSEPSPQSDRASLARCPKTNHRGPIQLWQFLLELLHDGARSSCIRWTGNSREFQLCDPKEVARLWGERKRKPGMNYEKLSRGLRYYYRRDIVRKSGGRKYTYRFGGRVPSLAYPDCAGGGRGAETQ
# How it was run: as §1
# ELF3 = molecular target: T11, ELF3 (Homo sapiens, UniProt P78545 1-371); settings: protein: recombinant; tags: N-terminal GST; dsDNA, one strand shown
# T11 sequence: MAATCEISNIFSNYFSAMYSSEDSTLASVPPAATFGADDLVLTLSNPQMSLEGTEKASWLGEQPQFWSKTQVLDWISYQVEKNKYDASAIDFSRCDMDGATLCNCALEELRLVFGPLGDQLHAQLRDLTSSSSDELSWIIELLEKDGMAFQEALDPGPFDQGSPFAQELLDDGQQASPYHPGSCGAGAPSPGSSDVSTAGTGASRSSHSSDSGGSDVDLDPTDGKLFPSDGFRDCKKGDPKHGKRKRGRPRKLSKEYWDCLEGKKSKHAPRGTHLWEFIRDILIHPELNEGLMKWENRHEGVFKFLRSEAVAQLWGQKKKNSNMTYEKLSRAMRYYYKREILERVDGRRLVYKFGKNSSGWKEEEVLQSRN
# How it was run: as §1
# CRX = CRX (Homo sapiens, UniProt O43186 1-299); settings: protein: recombinant; tags: N-terminal GST; dsDNA, one strand shown
# Chain of CRX (O43186 whole entry): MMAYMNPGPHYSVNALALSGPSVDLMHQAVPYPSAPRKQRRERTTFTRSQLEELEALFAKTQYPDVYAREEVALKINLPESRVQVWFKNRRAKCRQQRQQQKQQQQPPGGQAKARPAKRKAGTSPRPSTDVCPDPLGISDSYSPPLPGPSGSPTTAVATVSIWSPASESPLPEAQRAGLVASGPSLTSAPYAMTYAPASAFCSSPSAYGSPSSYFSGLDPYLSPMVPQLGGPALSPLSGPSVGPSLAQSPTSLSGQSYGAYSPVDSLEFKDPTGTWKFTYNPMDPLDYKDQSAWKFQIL
# How it was run: as §1
# ETV1 = ETV1 (Homo sapiens, UniProt P50549 1-477); settings: protein: recombinant; tags: N-terminal GST; dsDNA, one strand shown
# Chain of ETV1 (P50549 whole entry): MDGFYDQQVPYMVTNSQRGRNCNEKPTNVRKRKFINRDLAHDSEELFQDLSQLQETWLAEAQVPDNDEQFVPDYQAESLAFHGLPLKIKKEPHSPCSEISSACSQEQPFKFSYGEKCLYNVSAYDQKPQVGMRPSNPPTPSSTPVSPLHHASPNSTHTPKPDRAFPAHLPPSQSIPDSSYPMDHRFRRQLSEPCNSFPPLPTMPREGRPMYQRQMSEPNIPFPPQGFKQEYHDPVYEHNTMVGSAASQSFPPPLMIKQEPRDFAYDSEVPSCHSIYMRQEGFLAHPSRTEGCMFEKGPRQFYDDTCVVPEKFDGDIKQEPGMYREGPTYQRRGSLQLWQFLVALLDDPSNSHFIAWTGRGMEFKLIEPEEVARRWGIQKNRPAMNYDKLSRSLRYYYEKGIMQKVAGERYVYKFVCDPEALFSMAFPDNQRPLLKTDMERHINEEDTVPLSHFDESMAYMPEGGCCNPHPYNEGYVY
# How it was run: as §1
sequence,measurement,setting,value
TTACTA,binding signal,FLI1,"1.34 fold enrichment (6-mer frequency, TF over GST control)"
same,binding signal,ELK1,"1.31 fold enrichment (6-mer frequency, TF over GST control)"
same,binding signal,GABPA,"1.36 fold enrichment (6-mer frequency, TF over GST control)"
same,binding signal,ERG,"1.33 fold enrichment (6-mer frequency, TF over GST control)"
same,binding signal,ELF1,"1.28 fold enrichment (6-mer frequency, TF over GST control)"
same,binding signal,EHF,"1.23 fold enrichment (6-mer frequency, TF over GST control)"
same,binding signal,SPI1,"1.27 fold enrichment (6-mer frequency, TF over GST control)"
same,binding signal,SPIB,"1.36 fold enrichment (6-mer frequency, TF over GST control)"
same,binding signal,ELK3,"1.31 fold enrichment (6-mer frequency, TF over GST control)"
same,binding signal,FEV,"1.14 fold enrichment (6-mer frequency, TF over GST control)"
same,binding signal,ETV5,"1.22 fold enrichment (6-mer frequency, TF over GST control)"
same,binding signal,HSF1,"1.79 fold enrichment (6-mer frequency, TF over GST control)"
same,binding signal,SPIC,"1.38 fold enrichment (6-mer frequency, TF over GST control)"
same,binding signal,ELF4,"1.3 fold enrichment (6-mer frequency, TF over GST control)"
same,binding signal,ELK4,"1.32 fold enrichment (6-mer frequency, TF over GST control)"
same,binding signal,ETV2,"1.34 fold enrichment (6-mer frequency, TF over GST control)"
same,binding signal,ELF3,"1.25 fold enrichment (6-mer frequency, TF over GST control)"
same,binding signal,CRX,"2.18 fold enrichment (6-mer frequency, TF over GST control)"
same,binding signal,ETV1,"1.23 fold enrichment (6-mer frequency, TF over GST control)"
